# USP28 block: inhibitors of human USP28 deubiquitinase. inhibition, % at 25 µM. 3% of 47,000 active. purified USP28, Ub-rhodamine cleavage fluorescence, 30 min. AID 1645857. Q96RU2
# USP8 block: inhibitors of human USP8 deubiquitinase. AID 1645853. inhibition, % at 20 µM. 4.2% of 47,000 active. purified USP8, Ub-rhodamine cleavage fluorescence, 30 min
# USP10 inh: inhibitors of human USP10 deubiquitinase; purified USP10, Ub-rhodamine fluorescence, 60 min; inhibition, % at 20 µM; 1.1% of 47,000 active
# USP30 block: human USP30 deubiquitinase inhibition. 5.3% of 47,000 active. inhibition, % at 25 µM. purified USP30, Ub-rhodamine cleavage fluorescence. AID 1645860. Q70CQ3
# USP17 inh: human USP17-like deubiquitinase inhibition; inhibition, % at 50 µM; A8MUK1; AID 1645855; purified USP17, Ub-rhodamine cleavage fluorescence, 3 h; 6.5% of 47,000 active
# Starred values were filed as active, the others as inactive; i = inactive; x = no result given. The list is not random: actives were taken first. Their share in the collection is about 14%. Cut-off read from the data, not from the text of the source: active = inhibition above about 30%; inactive = the rest.
SMILES,USP28 block,USP8 block,USP10 inh,USP30 block,USP17 inh
O=C(NCc1ccc2c(c1)OCO2)c1ccc(-c2ccc(N3CCCC3)nn2)cc1,15,16,22,0,3
Cc1nc(C2(NC(=O)c3cnc(-c4ccccc4)nc3)CCCC2)no1,-3,0,0,0,-5
Cc1cc(NC(=O)Cn2cnc3c(oc4ccccc43)c2=O)no1,x,1,1,x,72*
Clc1ccc2c(NCc3cccs3)ncnc2c1,34*,8,2,22,12
CC(C)(C)C1CCc2nc3ccccc3c(C(=O)OCC(=O)c3c[nH]c4ccccc34)c2C1 (centres undefined),-1,6,-4,-57,-12
CC(C)Cn1c(=O)[nH]c2c(C(=O)N3CCc4ccccc4C3)snc2c1=O,2,1,5,11,7
O=C(O)c1cccnc1N1CCCC1c1ccccc1 (centres undefined),-7,47*,-2,-16,4
COc1cccc(-c2cc(C(=O)Nc3nc4ccccc4s3)c3ccccc3n2)c1,-9,-53,-1,-30,-16
O=C(COC(=O)c1ccccc1NS(=O)(=O)c1ccc2c(c1)OCCO2)c1ccc([N+](=O)[O-])cc1,-11,-132,15,-15,-20
O=C1CC(C(=O)Nc2ccc3c(c2)OCO3)n2ncc(-c3ccccc3)c2N1 (centres undefined),10,38*,3,0,14
Cc1ccc(-c2noc(-c3ccccc3NC(=O)C3CC3)n2)cc1,-4,4,0,0,4
CN(Cc1ccccc1)S(=O)(=O)c1ccc2[nH]c(=O)[nH]c2c1,2,3,4,26,37*
COc1ccc(CCNC(=O)[C@H](CCSC)NC(=O)N2CCn3c2nc2ccccc23)cc1OC,21,16,0,75*,35*
O=C(Nc1cc(-c2cccnc2)no1)c1ccc2c(c1)OCO2,18,11,-6,9,7
CCC(=O)Nc1nc2cc(NS(=O)(=O)c3ccccc3C)ccc2s1,0,-4,8,-8,-8
Cc1cc(C)cc(NC(=O)CN2C(=O)CC(c3ccccc3)Sc3ccccc32)c1 (centres undefined),33*,19,13,57*,27
Cc1cc(C)cc(NC(=O)c2cnn(-c3ccccc3)c2-n2cccc2)c1,6,6,6,6,7
CSc1nc(SCC(=O)N(c2ccccc2)c2ccccc2)c2c3c(sc2n1)CN(C)CC3,-32,12,-7,-147,15
Cc1ccc(-c2nn3c(-c4ccco4)nnc3c3ccccc23)cc1,-10,5,-5,-7,1
Nc1ncnc2c1ncn2C1O/C(=C\C(N)CCC(N)C(=O)O)C(O)C1O (centres undefined),-22,-30,-4,-104,-35
O=C(NC(c1ccc(F)cc1)c1nnc(-c2ccccc2)o1)c1ccccc1F (centres undefined),11,15,5,28,x
Cc1cc(C)cc(C(=O)OCc2cc(=O)oc3cc(C)ccc23)c1,-10,2,-1,-15,0
COc1ccc(NC(=O)Cn2cc(C(=O)c3ccc(OC)cc3)c(=O)c3cc4c(cc32)OCCO4)cc1,7,44*,6,10,6
CCOC(=O)c1cnc2c(c(C)nn2C)c1Oc1ccc(C#N)cc1,0,0,-3,7,-2
N#Cc1cccc(CN2CCC3(CCN(c4ncccn4)CC3)C2)c1,x,-1,0,x,-12
SMILES,USP28 block,USP8 block,USP10 inh,USP30 block,USP17 inh
CC(C)OC(=O)c1cc2c(ccn2C)n1CC(=O)NC1CCCCC1,-106,16,-4,-456,-77
COc1cc(-c2cc(C(=O)Nc3cc(C)[nH]n3)c3ccccc3n2)cc(OC)c1OC,2,-132,-1,51*,39*
O=C(CCCC(=O)N(c1ccc2c(c1)OCCO2)C(C(=O)NC1CCCCC1)c1ccc(F)cc1)Nc1ccccn1 (centres undefined),21,58*,40*,45*,34*
Cc1cc(C)c(NC(=O)Cn2c(=O)n(Cc3ccccc3)c(=O)c3nn(C)cc32)c(C)c1,64*,41*,1,85*,68*
CCn1c(SCc2nc(N)c3ccccc3n2)nc2ccccc21,42*,33*,-3,39*,54*
O=C(Nc1ccccc1Cl)c1cc(-c2ccncc2)n[nH]1,79*,-11,-2,92*,74*
O=C(Cc1cc(-c2ccccc2)on1)NCc1c(F)cccc1F,27,21,-1,23,53*
Cc1cc2ncc3c(n2n1)CCN(c1ccc([N+](=O)[O-])cc1)C3,-3,-6,-12,-237,33*
Cc1ccc(C(=O)Nc2ccccc2CN2CCOCC2)cc1-n1cccn1,2,2,1,0,5
Cc1c(C(=O)Nc2ccc(Oc3ccccc3)cc2)nnn1-c1cccc(Cl)c1,50*,13,9,25,16
O=C(COc1ccc(F)cc1)Nc1cnc(-c2ccc(Cl)cc2)nc1,23,95*,7,35*,74*
Cc1cccc(-c2nc3scc(-c4ccccc4)n3n2)c1,x,4,2,x,-10
COc1ccc(-c2cc(C(F)F)n3ncc(C(=O)NCC4CCCO4)c3n2)cc1 (centres undefined),x,0,-4,x,33*
Cc1cc(NC(=O)CSc2nnc(CNC(=O)COc3ccc(Cl)cc3)o2)no1,0,19,3,-1,4
O=C(COC(=O)c1ccc(NS(=O)(=O)c2ccc3c(c2)OCCO3)cc1)NCc1ccc(Cl)cc1,75*,1,24,50*,18
CCOC(=O)c1ccc(NC(=O)CSc2nnc(CNC(=O)c3ccc(OC)cc3)o2)cc1,4,0,5,35*,33*
O=C(Nc1cc(F)ccc1F)c1ccc2c(c1)ncn2CCN1CCCC1,0,-12,-2,-30,-1
O=C(Nc1cccc(N2CCCS2(=O)=O)c1)c1cccc(C(F)(F)F)c1,-5,0,0,-19,-14
Cc1ccc(OCCNC(=O)c2cc(=O)[nH]c3ccccc23)cc1,2,0,3,-2,43*
Cc1cccc(NC(=O)c2ccc(N3CCCC3)nn2)c1,12,-24,2,32*,-9
CCCCCC1OC(=O)c2c(C)cccc2Oc2ccc(O)c(C=O)c2/C=C/C1O (centres undefined),53*,14,31*,73*,81*
COc1ccc(NC(=O)c2nnn(-c3cccc(C)c3)c2C)cc1,59*,15,8,21,14
Cn1c(CCN2CCCCC2)nc2cc(NC(=O)NC3CCCCC3)ccc21,0,0,-2,-8,-1
O=C(CCCc1ccccc1)Nc1nnc(C2CC(=O)N(c3ccccc3)C2)s1 (centres undefined),x,-1,8,x,41*
Cc1cccn2c(=O)cc(COc3cccc(NC(=O)Nc4cccc(F)c4)c3)nc12,-40,3,8,-126,-30
COc1cccc(-n2nnc(C(=O)Nc3ccc(C)c(C)c3)c2C)c1,58*,13,6,6,16
Cn1c(CCN2CCN(c3ccc(F)cc3)CC2)nc2cc(NC(=O)c3ccc(Cl)cc3)ccc21,24,37*,8,36*,33*
O=C(/C=C/c1cccc(C(F)(F)F)c1)c1ccoc1,5,21,9,15,18
